Source: PubChem BioAssay (NCATS)
Records with an inconclusive call do not appear. Active and inactive are the calls of the source. The call rests on the fitted dose curve; in most records, active means well fitted inhibition curve with a large enough effect; inconclusive means small, poorly fitted or top-dose-only effect; inactive means flat fitted curve, though single readings scatter.

Assay: qHTS for identification of novel therapeutic agents for treatment of microphthalmiaassociated transcription factor (MiT) renal cell carcinoma (RCC) (AID 1963991);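 further: curves scaled with 100% = DMSO viability and 0% = empty wells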
Settings: TFE3-RCC viability, CellTiter-Glo, 48 h; measured here: UOK124 Z-AUC; stronger effect = lower value
In short: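 UOK109/UOK124/UOK145 (TFE3 fusions, three partners); 500 cells/well; MIPE v4.0, 1912 cpds, 11 conc.; 48 h, 37 C; CellTiter-Glo, 15 min RT; lum. Norm.: DMSO 100%, empty 0%.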

| SMILES | z-score |
| --- | --- |
| CCCCC[C@H](O)C=C[C@H]1[C@H](O)CC(=O)[C@H]1CC=CCCCC(=O)O | 0.597 |
| C[C@H](c1ccc(F)cc1CCCC(=O)O)N(c1cc(F)ccc1F)S(=O)(=O)c1ccc(Cl)cc1 | -0.0423 |
| CC1(C)CC(=O)c2c(C(F)(F)F)nn(-c3ccc(C(N)=O)c(NC4CCC(O)CC4)c3)c2C1 (configuration not stated) | -0.879 |
| COc1ccc(-c2ccc3ncc4c(c3c2)n(-c2ccc(N3CCNCC3)c(C(F)(F)F)c2)c(=O)n4C)cn1 | -3.95 |
| N#Cc1c(N(CC(=O)O)CC(=O)O)sc(C(=O)O)c1CC(=O)O | 0.354 |
| C=C1c2cccc(O)c2C(O)=C2C(=O)[C@@]3(O)C(O)=C(C(N)=O)C(=O)[C@@H](N(C)C)[C@@H]3[C@@H](O)[C@H]12 | 0.336 |

Same assay, conditions: TFE3-RCC viability, CellTiter-Glo, 48 h; measured here: UOK145 Z-AUC; stronger effect = lower value

| SMILES | z-score |
| --- | --- |
| C#CCN(C)CC1=Cc2ccccc2Oc2ccccc21 | -1.17 |
| O=C1NC(=O)C(c2cnc3ccccn23)=C1c1cn2c3c(cccc13)CN(C(=O)N1CCOCC1)CC2 | -1.46 |
| Cc1ccc(C(=O)N(CCCN)[C@@H](c2nc3cc(Cl)ccc3c(=O)n2Cc2ccccc2)C(C)C)cc1 | -1.7 |
| CCC[C@H](Nc1nc(-c2ccc(NC(=O)NCC)c(OC)c2)ncc1C)c1cccnc1 | -2.31 |
| C[C@]12C=CC(=O)C=C1CC[C@@H]1[C@@H]2[C@@H](O)C[C@@]2(C)[C@@H]1CC[C@]2(O)C(=O)CO | -1.47 |
| CCCCOCCOc1nc(-c2ccc(C(=O)O)c(F)c2)sc1C | 0.316 |
| O=C(O)c1nc(=O)[nH]c(=O)[nH]1 | 1.2 |
| C[C@H]1COC2=C1C(=O)C(=O)c1c2ccc2c1CCCC2(C)C | -0.271 |
| Cc1cn([C@@H]2C[C@@H](O)[C@H](CO)O2)c(=O)[nH]c1=O | 0.117 |
| CS(=O)(=O)c1ccc(C2=C(c3ccccc3)C(=O)OC2)cc1 | 0.708 |
| Cc1ccccc1C(C(=O)NC1CCCCC1)N(C(=O)CNc1ccc(C#N)cc1)c1cccc(F)c1 (configuration not stated) | 0.632 |
| CCCCC(F)(F)[C@@]1(O)CC[C@H]2[C@H](CC(=O)[C@@H]2CCCCCCC(=O)O)O1 | 0.602 |
| CC[C@H](C=C[C@@H](C)[C@H]1CC[C@H]2[C@@H]3CC=C4C[C@@H](O)CC[C@]4(C)[C@@H]3CC[C@]12C)C(C)C | 1.02 |
| Cc1cc2c(cc1C1(c3ccc(C(=O)O)cn3)CC1)C(C)(C)CCC2(C)C | 0.66 |
| CO[C@H]1O[C@@H]2O[C@@]3(C)CC[C@@H]4[C@@H](C)CC[C@@H]([C@H]1C)[C@@]24OO3 | 0.763 |
| CCOC(=O)[C@@H](N)CCC(=O)N[C@@H](CSCc1ccccc1)C(=O)N[C@@H](C(=O)OCC)c1ccccc1 | 0.0682 |
| CN1C(=O)C[C@H](C(=O)N[C@@H](Cc2cnc[nH]2)C(=O)N2CCC[C@@H]2C(N)=O)NC1=O | 0.628 |

| SMILES | z-score |
| --- | --- |
| Cc1ccc(C(=O)N(CCCN)[C@@H](c2oc3cc(Cl)ccc3c(=O)c2Cc2ccccc2)C(C)C)cc1 | -2 |
| CN1CCN2c3ncccc3Cc3ccccc3C2C1 (configuration not stated) | 0.581 |
| CCNC(=O)CCCC=CC[C@@H]1[C@H](C=CC(O)CCc2ccccc2)[C@@H](O)C[C@@H]1O (some centres not stated) | 1.41 |
| CCN(CCO)CCCOc1ccc2c(Nc3cc(CC(=O)Nc4cccc(F)c4)[nH]n3)ncnc2c1 | 0.045 |
| CN(C)CCN(C)C(=O)c1ccc(NC(=O)Nc2ccc(-c3nc(N4CCOCC4)c4ccn(CC(F)(F)F)c4n3)cc2)cc1 | -1.67 |
| CC(C)C[C@@H](N)[C@H](O)C(=O)N[C@H](C(=O)N[C@H](C(=O)N[C@@H](CC(=O)O)C(=O)O)C(C)C)C(C)C | -0.2 |
| CCC[C@H](N[C@@H](C)C(=O)N1[C@@H]2CCCC[C@H]2C[C@H]1C(=O)O)C(=O)OCC | 0.752 |
| O=C(O)C1=CC(O)C(O)[C@H](O)C1 (some centres not stated) | 0.319 |
| COc1ccc(-c2nc3ccc(C4=NNC(=O)CC4C)cc3[nH]2)cc1 (configuration not stated) | 0.145 |
| COc1cccc(OC)c1-c1cc(C(=O)NC2(C(=O)O)C3CC4CC(C3)CC2C4)nn1-c1ccnc2cc(Cl)ccc12 (configuration not stated) | 0.707 |
| CCC(=O)N1CCN(c2ccc(-n3c(=O)ccc4cnc5ccc(-c6cnc7ccccc7c6)cc5c43)cc2C(F)(F)F)CC1 | -1.82 |
| CCCCC[C@H](O)C=C[C@H]1[C@H](O)CC(=O)[C@H]1CC=CCCCC(=O)O | 0.962 |
| C[C@H](c1ccc(F)cc1CCCC(=O)O)N(c1cc(F)ccc1F)S(=O)(=O)c1ccc(Cl)cc1 | -0.497 |
| CC1(C)CC(=O)c2c(C(F)(F)F)nn(-c3ccc(C(N)=O)c(NC4CCC(O)CC4)c3)c2C1 (configuration not stated) | -1.53 |
| COc1ccc(-c2ccc3ncc4c(c3c2)n(-c2ccc(N3CCNCC3)c(C(F)(F)F)c2)c(=O)n4C)cn1 | -3.85 |
| N#Cc1c(N(CC(=O)O)CC(=O)O)sc(C(=O)O)c1CC(=O)O | 0.00458 |
| C=C1c2cccc(O)c2C(O)=C2C(=O)[C@@]3(O)C(O)=C(C(N)=O)C(=O)[C@@H](N(C)C)[C@@H]3[C@@H](O)[C@H]12 | 0.104 |

Assay: qHTS profiling for inhibitors of Plasmodium falciparum proliferation (AID 504749);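 further: 0% = DMSO vehicle and full inhibition = artemisinin control; nearly all actives have a fitted effect of over 60% in size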
Settings: P. falciparum in erythrocytes, SYBR Green DNA, 72 h; at 28.7 µM (top of the series); parasite line A
In short: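 SYBR Green fluorescence (ex 485 nm, em 535 nm) reports parasite DNA after 72 h compound exposure of infected red cells at 0.3% parasitemia, 2.5% hematocrit; signal normalized to 0.29 uM artemisinin and vehicle wells.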

| SMILES | activity, negative = inhibition |
| --- | --- |
| COc1cc2c(cc1OC)CC(=O)N(CCCN(C)C[C@H]1Cc3cc(OC)c(OC)cc31)CC2 | -2.12% (inactive) |
| O=C(O)c1nc(=O)[nH]c(=O)[nH]1 | -16.8% (inactive) |
| CS(=O)(=O)c1ccc(C2=C(c3ccccc3)C(=O)OC2)cc1 | 0.606% (inactive) |
| CN1CCN2c3ncccc3Cc3ccccc3C2C1 (configuration not stated) | -2.79% (inactive) |
| N#CC(c1ccc(Cl)cc1)c1c(Cl)cc(-n2ncc(=O)[nH]c2=O)cc1Cl (configuration not stated) | -9.47% (inactive) |
| COc1ccnc(CS(=O)c2nc3ccc(OC(F)F)cc3[nH]2)c1OC (configuration not stated) | -7.9% (inactive) |
| N#Cc1c(N(CC(=O)O)CC(=O)O)sc(C(=O)O)c1CC(=O)O | 12.6% (inactive) |
